Source: PubChem BioAssay (NCATS)
Records with an inconclusive call do not appear. Where a call stands in place of a potency, no number is given. Active and inactive are the calls of the source. Calls come from the whole dose curve; as a rule, active = well fitted curve in the direction sought with a large enough effect; inconclusive = small, poorly fitted or top-dose-only effect, or another doubt; inactive = no such curve, though single readings can be large; an effect the other way counts as inactive or inconclusive.

How the values were obtained:
Furin (Homo sapiens) = Furin (Homo sapiens) (UniProt P09958); assay: Furin counterscreen qHTS for Zika virus inhibitors (AID 1347149); note: nearly all actives have a fitted effect of over 70% in size; note: potency is the fitted concentration of half-maximal effect
Procedure, shortened: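 Fluorogenic cleavage of BOC-RVRR-AMC (2 microM final, Km ~15 µM) was monitored (ex 340, em 450 nm) at 37C after 15 min RT preincubation of 5 nM furin with compounds in HEPES pH 7.0 buffer with CaCl2 and Triton X-100. Percent inhibition was fitted to a 4-parameter Hill curve.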

[1] = qHTS of pediatric cancer cell lines to identify multiple opportunities for drug repurposing: Confirmatory screen for RD cells (AID 1347124);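 note: cells exposed to compound for 48 h before viability readout; nearly all actives have a fitted effect of over 65% in size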; note: potency is the fitted concentration of half-maximal effect
Procedure, shortened: (§1)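 Cells (500-1,000/well) rested 5 h, then received compounds for 48 h; metabolically active cells were measured by CellTiter-Glo luminescence. Final concentrations spanned up to 46 µM (MIPE, 11-point) or 0.59 nM-46 µM (NPC, 8-point) in primary screens, 11-point in follow-ups.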

[2] = qHTS of pediatric cancer cell lines to identify multiple opportunities for drug repurposing: Confirmatory screen for Saos-2 cells (AID 1347127); note: nearly all actives have a fitted effect of over 60% in size
Procedure, shortened: as §1

[3] = qHTS of pediatric cancer cell lines to identify multiple opportunities for drug repurposing: Confirmatory screen for OHS-50 cells (AID 1347128);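 note: compound exposure lasted 48 h at 37 degrees C; nearly all actives have a fitted effect of over 55% in size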; note: potency is the fitted concentration of half-maximal effect
Procedure, shortened: as §1

[4] = qHTS of pediatric cancer cell lines to identify multiple opportunities for drug repurposing: Confirmatory screen for SK-N-SH cells (AID 1347129);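 note: cells exposed to compound for 48 h before viability read; nearly all actives have a fitted effect of over 60% in size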; note: potency is the fitted concentration of half-maximal effect
Procedure, shortened: as §1

[5] = qHTS of pediatric cancer cell lines to identify multiple opportunities for drug repurposing: Confirmatory screen for Rh18 cells (AID 1347125); note: nearly all actives have a fitted effect of over 55% in size; note: potency is the fitted concentration of half-maximal effect
Procedure, shortened: as §1

[6] = qHTS of pediatric cancer cell lines to identify multiple opportunities for drug repurposing: Confirmatory screen for Rh30 cells (AID 1347126); note: potency is the fitted concentration of half-maximal effect; nearly all actives have a fitted effect of over 55% in size
Procedure, shortened: as §1

[7] = qHTS of pediatric cancer cell lines to identify multiple opportunities for drug repurposing: Confirmatory screen for Rh41 cells (AID 1347123);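 note: 48 h compound exposure; nearly all actives have a fitted effect of over 60% in size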; note: potency is the fitted concentration of half-maximal effect
Procedure, shortened: as §1

[8] = test system: Zika virus NS2B-NS3 protease (unlinked); assay: Optimization of GU AMC qHTS for Zika virus inhibitors: Unlinked NS2B-NS3 protease assay (AID 1347151); note: series mostly up to about 52 µM; nearly all actives have a fitted effect of over 80% in size
Source text: Avindra Nath, Ph.D., National Institute of Neurological Disorders and Stroke (NINDS), Bethesda, MD
Radhakrishnan Padmanabhan, Ph.D., Georgetown University (GU), Washington D.C.
Zika Virus causes congenital defects, including microcephaly and is associated with Guillain-Barre syndrome, eningoencephalitis and myelitis in infected adult. […] Using a target-based approach, we hope to establish a screening paradigm to uncover novel, cell-active NS2B-NS3 protease (Zika Virus) specific inhibitors from NCATS' collection of small molecules using qHTS.
Early Translation Branch (ETB)
National Center for Advancing Translational Sciences (NCATS), Rockville, MD […]
Briefly, 3 microL of Zika virus unlinked NS2B-NS3 protease (25 nM for linked final concentration), in assay buffer (10 mM Tris-HCl pH 8.0 with 0.01% Tween 20) was dispensed into a 1,536-well solid-bottom black plate (Greiner Bio One, Monroe, NC). […] Plates were then read immediately on a ViewLux High-throughput CCD imager (PerkinElmer, Waltham, MA) equipped with standard UV fluorescence optics (340(30) nm excitation, 450(20) nm emission) then incubated (room temperature, protected from light) for 15 minutes (~20% conversion). The change in fluorescence intensity over the 15-minute reaction period was normalized against no-inhibitor and no-enzyme controls and the resulting percent inhibition data were fitted to a 4-parameter Hill equation. […]

Chain of Furin (Homo sapiens) (P09958 whole entry, looked up): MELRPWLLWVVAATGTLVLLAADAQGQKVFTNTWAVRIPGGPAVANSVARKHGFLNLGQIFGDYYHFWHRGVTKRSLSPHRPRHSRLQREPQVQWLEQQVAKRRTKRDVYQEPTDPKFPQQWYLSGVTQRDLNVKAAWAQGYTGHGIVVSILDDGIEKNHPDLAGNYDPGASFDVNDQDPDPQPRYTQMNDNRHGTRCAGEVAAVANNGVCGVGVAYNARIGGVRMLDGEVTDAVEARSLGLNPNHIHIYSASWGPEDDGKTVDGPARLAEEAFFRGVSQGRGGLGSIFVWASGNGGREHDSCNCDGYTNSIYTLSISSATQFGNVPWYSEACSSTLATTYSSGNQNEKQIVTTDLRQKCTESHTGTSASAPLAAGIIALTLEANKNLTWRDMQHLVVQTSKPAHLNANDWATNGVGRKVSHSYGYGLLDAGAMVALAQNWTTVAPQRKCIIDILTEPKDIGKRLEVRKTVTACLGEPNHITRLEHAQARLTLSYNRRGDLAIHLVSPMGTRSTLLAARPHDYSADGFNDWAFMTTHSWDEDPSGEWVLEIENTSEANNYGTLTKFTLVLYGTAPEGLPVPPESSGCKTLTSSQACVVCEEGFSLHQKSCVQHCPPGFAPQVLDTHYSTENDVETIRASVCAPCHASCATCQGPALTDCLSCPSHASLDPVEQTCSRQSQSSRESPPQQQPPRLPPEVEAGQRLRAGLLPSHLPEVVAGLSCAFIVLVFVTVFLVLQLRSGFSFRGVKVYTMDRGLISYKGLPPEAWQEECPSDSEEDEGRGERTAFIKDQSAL

## Fc1ccc(C(c2ccc(F)cc2)N2CCN(CC=Cc3ccccc3)CC2)cc1
Furin (Homo sapiens)
  Potency: inactive

## COC1CCC(C(=O)c2ccc3nc4c(cc3c2)CCCO4)CC1 (stereo unspecified)
[1]
  Potency: inactive
[2]
  Potency: inactive
[3]
  Potency: inactive
[4]
  Potency: inactive

## O=C(O)Cc1cccc(OCCCN(Cc2cccc(C(F)(F)F)c2Cl)CC(c2ccccc2)c2ccccc2)c1
Furin (Homo sapiens)
  Potency: 7.62 µM (active)

## Cc1ccccc1-n1c(Cn2nc(-c3cccc(O)c3)c3c(N)ncnc32)nc2cccc(C)c2c1=O
[5]
  Potency: inactive
[6]
  Potency: 13.1 µM (active)
[2]
  Potency: inactive
[3]
  Potency: inactive
[4]
  Potency: inactive

## CCCCC[C@H](O)C=C[C@H]1[C@H](O)CC(=O)[C@H]1CCCCCCC(=O)O
Furin (Homo sapiens)
  Potency: inactive

## Nc1[nH]nc2nnc(-c3c(-c4ccccc4)nn4ccccc34)cc12
[7]
  Potency: inactive
[4]
  Potency: inactive

## c1cc(OCCN2CCCCC2)cc(-c2n[nH]c3ccc(-c4ncn[nH]4)cc23)c1
Furin (Homo sapiens)
  Potency: 21.5 µM (active)

## O=c1cc(-c2ccc(O)c(O)c2)oc2cc(O)cc(O)c12
Furin (Homo sapiens)
  Potency: inactive

## N#CC1(c2cccc(C(=O)Nc3cc(Oc4ccc5nc(NC(=O)C6CC6)sc5n4)ccc3F)c2Cl)CC1
Furin (Homo sapiens)
  Potency: inactive

## OC(c1cc(C(F)(F)F)nc2c(C(F)(F)F)cccc12)C1CCCCN1 (stereo unspecified)
Furin (Homo sapiens)
  Potency: 0.961 µM (active)
[8]
  outcome: inactive

## CC[C@H](C)n1cc(C)c2c(C(=O)NCc3c(C)cc(C)[nH]c3=O)cc(-c3ccc(N4CCNCC4)nc3)cc21
Furin (Homo sapiens)
  Potency: 27 µM (active)

## COC(=O)Nc1ccc(-c2nc(N3CCOCC3)c3cnn(C4CCN(C(=O)OC)CC4)c3n2)cc1
[7]
  Potency: 2.61 µM (active)
[3]
  Potency: 16.5 µM (active)
[4]
  Potency: 4.18 µM (active)

## CCC(C)SSc1ncc[nH]1 (stereo unspecified)
[7]
  Potency: 9.27 µM (active)
[4]
  Potency: 16.6 µM (active)

## O=C(CC12CC3CC(CC(C3)C1)C2)Nc1cccc2nc(NCCNCCO)ccc12
[7]
  Potency: 13.1 µM (active)
[4]
  Potency: inactive

## CN[C@@H]1CN(c2ccc3c(=O)c(C(=O)O)cn(-c4nccs4)c3n2)C[C@@H]1OC
[1]
  Potency: 14.4 µM (active)
[5]
  Potency: 14.4 µM (active)
[2]
  Potency: inactive
[3]
  Potency: 6.44 µM (active)
[4]
  Potency: 7.24 µM (active)

## OCCn1cc(-c2ccc3c(c2)CCC3=NO)c(-c2ccncc2)n1
[1]
  Potency: 8.51 µM (active)
[5]
  Potency: inactive
[3]
  Potency: inactive
[4]
  Potency: inactive

## CCCCn1c(=O)n(Cc2ccccc2F)c(=O)c2[nH]c(Cc3ccc(NC(C)=O)cc3)nc21
[2]
  Potency: inactive
[3]
  Potency: inactive
[4]
  Potency: inactive

## CC(C)c1onc(-c2c(Cl)cccc2Cl)c1COc1ccc(C=Cc2cccc(C(=O)O)c2)c(Cl)c1
Furin (Homo sapiens)
  Potency: 30.4 µM (active)

## O=S(=O)(O)c1ccc2cc(N=Nc3cc(S(=O)(=O)O)c4cccnc4c3O)ccc2c1
Furin (Homo sapiens)
  Potency: inactive
